# From PubChem BioAssay (NCI)
# This is part of a sample that, as a whole, favours compounds with a hit. Of some 83,000 tested, about 20% had one in any assay.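 Single-dose data. Exposure time 48 hours. Values below 10 considered active.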 Unmarked numbers belong to inactive results. Active and inactive are the calls of the source.
# Test system: NCI-H460 lung
# Experiment: NCI-60 one-dose screen, 48 h (100 = growth as untreated, 0 = no growth, -100 = all killed)
# Details: 10 µM unless noted
row,SMILES,growth
1,O=C(COc1ccc(NC(=O)Nc2ccc(Cl)c(Cl)c2)cc1)N=Nc1c(O)[nH]c2ccccc12,-63.4% (active)
2,COc1ccc(-c2nnc3ccc(N/N=C/c4ccc(O)cc4)nn23)cc1,44.3%
3,CCCSc1nc(NCCc2c[nH]c3ccccc23)c(C#N)c(-c2ccccc2)n1,25%
4,CSc1ccc(C(=O)Nc2ccc3nnn(/C(C#N)=C/c4ccccn4)c3c2)cc1,-40.1% (active)
5,CC(=O)OC[C@@]1(C)C2CC[C@]3(C)C(CC=C4C5CC(C)(C)CC[C@]5(C(=O)Nc5cccc(C)c5)CC[C@]43C)[C@@]2(C)C[C@@H](OC(C)=O)[C@@H]1OC(C)=O (stereo not given in full),12.7%
6,CN(C)c1ccnc(CNCCSC2(c3ccccc3)c3ccccc3C=Cc3ccccc32)c1,-87.4% (active)
7,Cn1cc(-c2nnc(N)nc2-c2c[nH]c3ccc(F)cc23)c2cccnc21,18%
8,Clc1cccc(-c2ccc(OCCCN3CCN(c4ccncc4)CC3)cc2)c1,-67.5% (active)
9,Cc1ccccc1[C@H]1C(C(=O)c2ccc(Cl)cc2)C2(N[C@@H]1c1ccccc1)C(=O)Nc1ccc(Br)cc12 (stereo not given in full),3.51% (active)
10,CN(C)c1ccnc(CNCCSC2(c3ccc(C(F)(F)F)cc3)c3ccccc3C=Cc3ccccc32)c1,-89.4% (active)
11,O=C(c1ccc(OCCN2CCOCC2)cc1)C1[C@H](c2ccc(Cl)cc2)[C@@H](c2ccccc2)NC12C(=O)Nc1ccc(Cl)cc12 (stereo not given in full),10.1%
12,COc1cc(CNC(=O)/C=C/c2ccc3c(c2)OCO3)ccc1OCc1cn(-c2ccc([N+](=O)[O-])cc2)nn1,94.6%
13,CC(=O)Nc1ccc(-c2nc3cc(-c4ccc(O)cc4)ccc3n2C)cc1,33.8%
14,Clc1cccc(Cl)c1/C=C/c1cc(/C=C/c2ccc(Br)cc2)c2ccccc2n1,99.5%
15,COc1cc(OC)cc(-c2cc3ccc(N(C)C)cc3c(=O)[nH]2)c1,9.42% (active)
16,CNC(=O)c1cc(Oc2ccc3nc(NC(=O)Nc4cccc(OC(F)(F)F)c4)sc3c2)ccn1,29.9%
17,N#Cc1c(-c2ccc(Br)cc2)nc2n[nH]c(-c3ccc(Br)cc3)c2c1-c1ccc(F)cc1,106%
18,CCN1CCN(Cc2ccc(C(=O)Nc3cccc(C#Cc4cccc5[nH]nc(N)c45)c3)cc2C(F)(F)F)CC1,-39.2% (active)

row,SMILES,growth
1,O=c1[nH]n(C(=S)N/N=C/c2ccccc2Cl)c(=O)c2ccccc12,14.5%
2,CC1(C)CC[C@]2(C(=O)Nc3ccccc3)CC[C@]3(C)C(=CCC4[C@@]5(C)C[C@@H](O)[C@H](O)[C@@](C)(CO)C5CC[C@]43C)C2C1 (stereo not given in full),51.4%
3,Nc1nnc(-c2c[nH]c3ncc(Br)cc23)c(-c2c[nH]c3ccc(F)cc23)n1,25.7%
4,COc1ccc(C(=O)/C=C/c2ccccc2Br)cc1S(N)(=O)=O,1.47% (active)
5,CSc1ccccc1NC(=O)c1ccc2nn(/C(C#N)=C/c3ccccn3)nc2c1,-36.9% (active)
6,O=C(N=Nc1c(O)[nH]c2ccc(Cl)cc12)c1ccc2nc(-c3ccccc3)[nH]c2c1,26.3%
7,CC(=O)Oc1ccccc1C(=O)[Se]C(=NC1CCCCC1)NC1CCCCC1,-41.6% (active)
8,CSc1ccc(NC(=O)c2ccc3nnn(/C(C#N)=C/c4ccccn4)c3c2)cc1,-47.2% (active)
9,COc1ccc(C(=O)/C=C/c2cccnc2)cc1S(N)(=O)=O,19.9%
10,Cc1ccc([C@H]2C(C(=O)c3ccc(Cl)cc3)C3(N[C@@H]2c2ccccc2)C(=O)Nc2ccccc23)cc1 (stereo not given in full),45.8%
11,CN(C)CCCNC(=O)c1cc(NC(=O)c2cc(NC(=O)c3ccc(C#Cc4ccccc4)cc3)cn2C)cn1C,-28.9% (active)
12,COc1ccc(C(=O)/C=C/c2cccc3ccccc23)cc1S(N)(=O)=O,2.2% (active)
13,COc1ccc(NC(=O)c2sc3nc(C(C)C)ccc3c2N)cc1,88%
14,COc1ccc([C@H](C)Nc2nc(Cl)nc3ccccc23)cc1,60.8%
15,COc1cc2oc(-c3cccc(NC(=O)[C@H](Cc4ccccc4)NC(=O)OC(C)(C)C)c3)cc(=O)c2c(OC)c1OC,11.5%
16,Cc1ccc(C(=O)CSc2nc3ccc(F)cc3c(=O)n2-c2ccc(Cl)cc2)cc1,22.4%
17,CC(C)Sc1nc(NCCc2c[nH]c3ccccc23)c(C#N)c(-c2ccc(F)cc2)n1,5.26% (active)
